Experimental data from PubChem BioAssay (NCI).
About 83,000 compounds went through this panel and 20% of them were active in at least one assay; those are over-represented in the sample as a whole.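 Cells were grown in 96-well plates and exposed to the test compound at a single concentration for 48 hours; results are reported as percent growth, with values below 10 considered active.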 Unmarked numbers belong to inactive results. Activity calls are given as the source filed them.

Assays:
Test in all cases: NCI-60 one-dose screen, 48 h (100 = growth as untreated, 0 = no growth, -100 = all killed)
Conditions in all cases: 10 µM unless noted
DU-145 prostate = test system: DU-145 prostate
K-562 leukemia = test system: K-562 leukemia
MALME-3M melanoma = test system: MALME-3M melanoma
MDA-MB-231 breast = test system: MDA-MB-231 breast
RXF 393 renal = test system: RXF 393 renal
SF-268 CNS = test system: SF-268 CNS
SF-295 CNS = test system: SF-295 CNS
SF-539 CNS = test system: SF-539 CNS
UACC-257 melanoma = test system: UACC-257 melanoma
M14 melanoma = test system: M14 melanoma
HCT-15 colon = test system: HCT-15 colon
SNB-75 CNS = test system: SNB-75 CNS
SNB-19 CNS = test system: SNB-19 CNS
PC-3 prostate = test system: PC-3 prostate
SK-MEL-5 melanoma = test system: SK-MEL-5 melanoma
LOX IMVI melanoma = test system: LOX IMVI melanoma
SK-MEL-28 melanoma = test system: SK-MEL-28 melanoma
HT29 colon = test system: HT29 colon
U251 CNS = test system: U251 CNS
UACC-62 melanoma = test system: UACC-62 melanoma

Row | Structure (SMILES) | growth (DU-145 prostate) | growth (K-562 leukemia) | growth (MALME-3M melanoma) | growth (MDA-MB-231 breast) | growth (RXF 393 renal) | growth (SF-268 CNS) | growth (SF-295 CNS) | growth (SF-539 CNS) | growth (UACC-257 melanoma) | growth (M14 melanoma) | growth (HCT-15 colon) | growth (SNB-75 CNS) | growth (SNB-19 CNS) | growth (PC-3 prostate) | growth (SK-MEL-5 melanoma) | growth (LOX IMVI melanoma) | growth (SK-MEL-28 melanoma) | growth (HT29 colon) | growth (U251 CNS) | growth (UACC-62 melanoma)
1 | COc1ccc(C(=O)C2=CC(=O)C(=O)C2)cc1OC | 111% | 116% | 114% | 124% | 106% | 103% | 100% | 95.5% | 115% | 107% | 96.2% | 90.8% | 105% | 94.5% | 103% | 101% | 112% |  |  | 
2 | CC[Si](CC)(CC)OC1[C@@H](O[Si](CC)(CC)CC)[C@@H](CNC(=O)NC)O[C@H]1n1cnc2c(NC(=O)Nc3ccccc3)ncnc21 (stereo partly drawn) | 89.3% | 15.9% | 63.2% | 97.4% | 116% | 67.5% | 59% | 99% |  | 99.9% | 86.2% | 78.1% |  | 11.2% | 95.1% | 93.7% | 104% | 50.2% | 82.8% | 73%
3 | O=C(NCc1ccc(F)cc1)C1CN(c2ccc(Cl)cc2)N(c2ccc(Cl)cc2)C1=O (stereo not drawn) | 85.3% | 23.3% | 60% | 84.3% | 65.5% | 65% | 42.5% | 87.6% | 76.3% |  | 45.1% | 36.7% | 78.1% | 61.9% | 52.9% | 72.3% | 74.9% | 25.6% | 56.6% | 42%
4 | COc1ccc(-n2c(SCc3cc(OC)c(OC)c(OC)c3)nc3ccc(C)cc3c2=O)c(OC)c1 | 4.58% (active) | 14.4% | 25.5% | 44.8% | 19.6% | 44.1% | 6.35% (active) | 20% |  | 11.2% | 23.7% | 29.6% |  | 8.75% (active) | 17.6% | 31.6% | 40.8% | 11.3% | 24.9% | 
5 | CCCCCCCC/C=C\CCCCCCCCOc1cccc(CC(=O)NCC[N+](C)(C)C)c1 | 94.4% | 85.5% | 90.1% | 87.3% | 13.8% | 71.5% | 87.1% | 92.2% | 103% | 75.3% | 91.7% | 59.1% | 60.1% | 36.4% | 90.8% | 89% | 99.6% |  |  | 80.8%
6 | CCN1CCN(c2nc3ccccc3c3c(=O)c4cc(F)ccc4sc23)CC1 | 66.4% | 10.2% | 90.9% | 51.8% | 47.3% | 53.7% | 93.2% | 86% | 78.7% |  | 48.2% | 39.7% | 80.9% | 78% | 82.8% | 60.9% | 78.2% |  |  | 44.1%
7 | Cc1ccc(-c2nnc(COc3ccc(-c4nnc(N)s4)cc3)o2)cc1 | 100% | 91.1% | 67.6% | 87.8% | 58% | 79.6% | 7.56% (active) | 109% | 112% | 88.1% | 81.3% | 94.2% | 86% | 83.9% |  | 26% | 98.3% |  |  | 83.2%
8 | C=CC(=O)N1CC2(CCC(n3nc(-c4ccc(Oc5ccccc5)cc4)c4c(N)ncnc43)CC2)C1 | -52.3% (active) | 3.48% (active) | -70.7% (active) | -31% (active) | -94.9% (active) | -81.1% (active) | -13.9% (active) | -94.4% (active) |  | -79.7% (active) | -60.5% (active) | -69.5% (active) | -0.912% (active) | -19.6% (active) |  | -65% (active) | -67.9% (active) | -60.3% (active) | -73.8% (active) | 
9 | C=C[C@H]1C[C@@H]2C[C@@H]3[C@H]4C/C=C\C(=O)NCCCC5NC(=O)C(=C(O)/C=C/[C@@H]4CC(=O)[C@H]3[C@@H]2[C@H]1C)C5=O (stereo partly drawn) | -95.7% (active) | -58.1% (active) | -72% (active) | -75.6% (active) | -85.6% (active) | -88.6% (active) | 9.25% (active) | -81.1% (active) | -89.1% (active) |  | -76.2% (active) | -85.4% (active) | -74% (active) | -82.5% (active) |  | -47.2% (active) | -78% (active) |  | -96.4% (active) | -75.8% (active)
10 | COc1ncc(F)c(OC)n1 | 110% | 100% | 103% | 115% | 105% | 104% | 97.7% | 107% | 101% | 102% |  | 89.1% | 111% | 92.2% | 97.5% | 102% | 107% | 104% |  | 106%
11 | NC1=NC(c2ccccc2OS(=O)(=O)c2ccc(Br)cc2)n2c(nc3ccccc32)N1 (stereo not drawn) | 109% | 74.4% | 104% | 80.1% | 109% | 95.1% | 99.1% | 96% | 96.8% |  | 102% | 80.2% | 98.1% | 80.1% | 91% |  | 102% | 92.1% |  | 82.7%
12 | Cc1ccc2c(N/N=C\c3ccco3)cc(C)nc2n1 | 59.6% | 37.2% | 90.7% | 68.9% | 63.7% | 77.5% | 69.5% | 72% | 76.5% | 34.6% | 36.6% | 85.5% | 87.4% | 70.5% | 94.8% | 46.5% | 80.5% |  |  | 51.1%
13 | O=C1N/C(=C\c2ccccc2)c2ncccc21 | 106% | 90.7% | 95.2% | 94.3% | 127% | 98.6% | 107% | 101% | 100% | 98.5% | 101% |  | 104% | 102% | 105% | 99.2% | 119% |  |  | 102%
14 | Cc1cccc2c(=O)c3c(sc12)c(NCCCN)nc1ccccc13 | -19.8% (active) | -34.6% (active) | 13.9% | -32.4% (active) | 31.5% | 46.2% | 68% | 38.4% | 81.9% | -19.7% (active) | -69.2% (active) | 19.7% | 51.3% |  | 47.3% | -93.7% (active) | 8.94% (active) |  | 1.33% (active) | 14.2%
15 | Cc1ccc2c(c1)c(Sc1ccc(C(=O)NO)cc1)c1n2CN(C)CC1 | 11.7% | 11.5% | 26.6% | -32.2% (active) | 33% | 1.67% (active) | 11.8% | -35.1% (active) |  | 26% | 58.7% | 17.8% | 31% | -3.93% (active) |  | -33.1% (active) | 7.31% (active) | 25.6% |  | -1.71% (active)
16 | COc1ccccc1-n1c(SCc2cc(OC)c(OC)c(OC)c2)nc2ccc(Cl)cc2c1=O | 30.1% | 12.7% | 33% | 55.7% | 61.5% | 41.6% | 31.9% | 64.6% |  | 15.9% | 27.8% | -4.26% (active) |  | 19.6% | 27.7% | 33.2% | 49.4% | 7.69% (active) | 25.6% | 34.3%
17 | CN1CCN(C)c2cncc(Br)c2C1=O | 114% | 102% | 99.3% | 106% | 105% | 102% | -85% (active) | 109% | 90.3% |  | 105% | 101% | 106% | 103% | 101% | 102% | 110% |  | 106% | 105%
